Out of some 1,300 compounds screened, about 930 (72%) were called active.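 The calls were made as follows: active = fitted curve reaches 40% activation signal increase at or below the top valid tested concentration in every replicate test; inconclusive = replicate tests disagree in their calls; inactive = all replicate tests inactive, including effects opposite the expected signal rise.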 So high a share suggests a set chosen from earlier hits. Not all results are given here. Potency and affinity values are given separately.
experiment: suppression of miR-122 activity, Renilla luciferase sensor – cell-based, Huh7 psiCHECK-miR122, cherry-pick, dose response (AID 652053); conditions: Huh7 psiCHECK-miR122 Renilla luciferase reporter, 48 h; series mostly up to 35 µM

outcome, inactive:
CCC(C)(C)n1nnnc1C(c1ccc(C)cc1)N1CCC(C)CC1 (stereo not given)
C[C@@H]1CN([C@H](C)CO)C(=O)Cc2cc(NC(=O)Nc3cccc4ccccc34)ccc2O[C@H]1CN(C)C(=O)Nc1cccc2ccccc12
C[C@H](CO)N1C[C@H](C)[C@H](CN(C)C(=O)Nc2cccc3ccccc23)Oc2ccc(NC(=O)Nc3cccc4ccccc34)cc2CC1=O
C[C@H]1CN([C@@H](C)CO)C(=O)Cc2cc(NC(=O)Nc3ccc(C(F)(F)F)cc3)ccc2O[C@@H]1CN(C)C(=O)Nc1cccc2ccccc12
C[C@H](CO)N1C[C@H](C)[C@H](CN(C)C(=O)Nc2cccc3ccccc23)Oc2ccc(NC(=O)Nc3ccc(C(F)(F)F)cc3)cc2CC1=O
C[C@@H]1CN([C@@H](C)CO)C(=O)Cc2cc(NC(=O)Nc3ccc(C(F)(F)F)cc3)ccc2O[C@H]1CN(C)C(=O)Nc1cccc2ccccc12
CN(C)S(=O)(=O)c1ccc2c(c1)nc(CCC(=O)NCC1CCCCC1)n2C
O=C(COc1ccc2c(c1)C(=O)CC1(CCCCC1)O2)NCc1ccccc1
CC1(C)N([O-])C(c2cccs2)=C[N+]1=O
C[C@H]1CN([C@@H](C)CO)C(=O)Cc2cc(NC(=O)Nc3cccc4ccccc34)ccc2O[C@H]1CN(C)C(=O)NC1CCCCC1
C[C@@H]1CN([C@H](C)CO)S(=O)(=O)c2ccc(C3=CCCCC3)cc2O[C@@H]1CN(C)Cc1ccccc1
C[C@@H]1CN([C@H](C)CO)S(=O)(=O)c2ccc(-c3ccccc3)cc2O[C@H]1CN(C)C(=O)C1CCCCC1
COC(=O)C[C@H]1CC[C@@H]2[C@H](COc3ccc(NS(=O)(=O)c4ccc(C)cc4)cc3C(=O)N2C)O1
O=C(c1ccccc1F)N1C[C@H]2[C@@H](c3ccccc31)[C@H](CO)N2C(=O)c1ccc(F)cc1
O=C(c1ccccc1F)N1C[C@@H]2[C@H](c3ccccc31)[C@@H](CO)N2C(=O)c1ccc(F)cc1
O=C(c1ccccc1F)N1C[C@H]2[C@@H](c3ccccc31)[C@H](CO)N2C(=O)c1cccnc1
COc1ccc(N2C(=O)c3cccc4c(N(C)CCO)ccc(c34)C2=O)cc1
O=C(C[C@H]1CC[C@H]2[C@@H](COC[C@H](O)CN2C(=O)Nc2cccc(F)c2)O1)NCc1ccccc1F
C[C@H](CO)N1C[C@H](C)[C@@H](CN(C)C(=O)Nc2cccc3ccccc23)Oc2c(NC(=O)C3CCOCC3)cccc2C1=O
C[C@H](CO)N1C[C@H](C)[C@@H](CN(C)Cc2ccc(C(=O)O)cc2)Oc2c(NC(=O)C3CCOCC3)cccc2C1=O
COC(=O)c1ccc(Cl)c(NC(C)=O)c1
COc1ccccc1CNC(=O)C[C@@H]1CC[C@@H]2[C@@H](COc3ccc(NC(C)=O)cc3C(=O)N2C)O1
Cc1ccc(NC(=O)[C@@H]2CCCN2S(=O)(=O)c2ccccc2F)cc1S(=O)(=O)N1CCOCC1
C[C@@H]1CN([C@H](C)CO)C(=O)Cc2cc(NC(=O)Nc3cccc4ccccc34)ccc2O[C@H]1CN(C)C(=O)NC1CCCCC1
Cc1cccc(OCCCC(=O)Nc2ccc(Cl)c(S(=O)(=O)N3CCOCC3)c2)c1
COC(=O)c1cc(Br)ccc1NC(=O)Nc1ccccc1
COc1ccc2c(c1)C(C)=CC(C)(C)N2S(=O)(=O)c1ccc(Br)cc1
C[C@H](CO)N1C[C@H](C)[C@H](CN(C)S(=O)(=O)c2ccc(Cl)cc2)Oc2ccc(N(C)C)cc2CC1=O
C[C@H](CO)N1C[C@H](C)[C@H](CN(C)S(C)(=O)=O)Oc2ccc(N(C)C)cc2CC1=O
C[C@H](CO)N1C[C@H](C)[C@H](CN(C)CC2CC2)Oc2ccc(N(C)C)cc2CC1=O
CC(C)NC(=O)N(C)C[C@@H]1Oc2ccc(N(C)C)cc2CC(=O)N([C@H](C)CO)C[C@@H]1C
CCCOC(=O)c1[nH]c2c(c1C)C(=O)CC(c1cccs1)C2 (stereo not given)
CCn1c(SCC(=O)Nc2ccc(N3CCOCC3)cc2)nnc1-c1ccc(OC)cc1
CC(C)N1C(=O)CC(Nc2ccc(N3CCOCC3)cc2)C1=O (stereo not given)
Clc1ccc(CNc2nc(N3CCOCC3)nc(N3CCOCC3)n2)cc1
COCCNC(=O)C[C@@H]1CC[C@H]2[C@@H](COc3ccc(NC(C)=O)cc3C(=O)N2C)O1
CCCNC(=O)C[C@@H]1CC[C@@H]2[C@H](COc3ccc(NC(=O)Nc4c(C)noc4C)cc3C(=O)N2C)O1
COc1ccccc1CNC(=O)C[C@@H]1CC[C@H]2[C@@H](COc3ccc(NC(=O)Nc4ccc(F)c(F)c4)cc3C(=O)N2C)O1
CC(C)C(=O)Nc1ccc2c(c1)C(=O)N(C)[C@H]1CC[C@@H](CC(=O)NCC3CC3)O[C@@H]1CO2
COCC(=O)Nc1ccc2c(c1)C(=O)N(C)[C@H]1CC[C@@H](CC(=O)O)O[C@H]1CO2
COc1ccccc1CNC(=O)C[C@H]1CC[C@H]2[C@H](COc3ccc(NC(=O)Nc4ccc(F)c(F)c4)cc3C(=O)N2C)O1
COc1ccccc1CNC(=O)C[C@@H]1CC[C@H]2[C@H](COc3ccc(NC(=O)Nc4ccc(F)c(F)c4)cc3C(=O)N2C)O1
Cc1ccc2c(C)nc(Nc3nc(CSc4nc5ccccc5[nH]4)cc(=O)[nH]3)nc2c1
Cc1nc(Nc2nc(CSc3nc4ccccc4[nH]3)cc(=O)[nH]2)nc2ccccc12
NC(=O)c1ccc(-n2nnnc2SCC(=O)c2ccc(O)c(O)c2)cc1
Cc1ccc(-n2nnnc2SCC(=O)N2c3ccccc3NC(=O)C2(C)C)cc1
O=C(C[C@H]1CC[C@@H]2[C@H](COC[C@H](O)CN2C(=O)C2CCCC2)O1)NCc1ccncc1
N#Cc1cnn2c1nc(N1CCCCC1)c1ccccc12
CCCCn1c(SCC(=O)Nc2nnc(CC)s2)nc2c1c(=O)n(C)c(=O)n2C
CC(C)Cc1nnc(NC(=O)Cc2ccccc2[N+](=O)[O-])s1
